Screens: PubChem BioAssay, National Center for Advancing Translational Sciences (NCATS)
VACV mCherry inh = qHTS for Stage-Specific Inhibitors of Vaccinia Orthopoxvirus: mCherry Reporter Primary qHTS; AID 720579, 2013; 310,000 tested, 0.63% active; Vaccinia virus mCherry reporter infection, fluorescence; Potency, µM (doses to about 36.5 µM), hits mostly inhibitors; calls by dose curve; tested in A549 cells; also: nearly all actives have a fitted effect of over 35% in size
Vaccinia Venus = qHTS for Stage-Specific Inhibitors of Vaccinia Orthopoxvirus: Venus Reporter Primary qHTS | Vaccinia virus Venus reporter expression, fluorescence | Potency, µM (doses to about 36.5 µM), usual class: inhibitors | 330,000 tested, 0.46% active | AID 720580, 2013; calls by dose curve; tested in A549 cells; also: nearly all actives have a fitted effect of over 30% in size
FMDV inh = High Throughput Screening for Foot and Mouth Disease Virus Antivirals | FMDV antiviral cell-based qHTS | Potency, µM (titrated, usually from 57.9 µM), hits mostly inhibitors | 410,000 tested, 1.2% active | AID 1159524, 2015; calls by dose curve; tested in HEK293T cells; also: read-out not given here; nearly all actives have a fitted effect of over 45% in size
LASV entry inh = qHTS for Inhibitors of binding or entry into cells for Lassa Virus | Lassa virus pseudotype entry inhibition, cell reporter | Potency, µM (doses to about 37.9 µM), usual class: inhibitors | 300,000 tested, 1.2% active | AID 540256, 2011; calls by dose curve; tested in HEK293 cells; also: nearly all actives have a fitted effect of over 50% in size
HCMV inh = qHTS Assay for inhibitors of the human cytomegalovirus (HCMV); AID 1259415, 2018; activity change, negative = inhibition, % at 57.5 µM; HFF cells, HCMV-luciferase reporter, 72 h; hits give low values; 410,000 tested, 4.5% active; in the data active = activity change below about -60%; inconclusive = no clear call, values can overlap the other calls; inactive = above about -39%
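HFF cells seeded 16 h at 37C, treated with compounds, infected with luciferase-reporter HCMV at MOI 1 PFU/cell; luciferase read at 72 h post infection, normalized to buffer-only and Salinomycin controls.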
MARV entry inh = qHTS for inhibitors of binding or entry into cells for Marburg Virus; Marburg virus pseudotyped entry inhibition, cell reporter; Potency, µM (top dose mostly 37.8 µM), actives largely listed as inhibitors; 300,000 tested, 1.8% active; AID 540276, 2011; calls by dose curve; tested in HEK293 cells
Numbers stand for hits; - = inactive; ? = inconclusive; . = no result given; [ ] = remark or other dose. An excerpt weighted towards active compounds, which were near 6.5% of everything screened.

SMILES	VACV mCherry inh	Vaccinia Venus	FMDV inh	LASV entry inh	HCMV inh	MARV entry inh
C/C=C/[C@@H]1[C@@H](S(=O)(=O)c2ccccc2)CC(=O)N1Cc1ccccc1	.	.	.	.	-	.
CCCCCOC(=O)C1=C(C)Nc2ncnn2C1c1cccs1 (stereo unspecified)	?	?	?	21µM	-	?
C/C(=N\NC(=O)c1ccc(NS(=O)(=O)c2cccs2)cc1)c1ccc(Cl)cc1	-	-	-	-	-	-
Cn1c(=O)c2c(nc(SCC(=O)c3cccs3)n2Cc2ccc(F)cc2)n(C)c1=O	-	-	-	?	-	-
O=C(CCS(=O)(=O)c1nc(-c2ccc3c(c2)OCO3)cc(C(F)(F)F)n1)Nc1ccc(Br)cc1	-	-	?	-	-98.8	?
C#CCn1c(S(=O)(=O)Cc2ccccc2Cl)nc(-c2ccccc2)c1-c1ccccc1	.	.	-	.	-69.9	-
O=C(CC12CC3CC(CC(C3)C1)C2)N/N=C\c1ccc[nH]1	-	-	-	-	-	-
O=C(CSCc1cnn(-c2ccccc2)c1-n1cccc1)NCc1cccnc1	-	-	-	?	?	-
C[C@H]1CCC/C=C/[C@@H]2C[C@H](O)C[C@H]2[C@H](O)[C@H](S(=O)c2ccc(O)cc2)CC(=O)O1 (stereo partly specified)	?	?	-	1.3µM	-99	?
CC(C)c1ccc(Nc2nc(Nc3ccc(Cl)cc3)nc(N3CCOCC3)n2)cc1	-	-	.	.	.	.
CSc1ccc(C(=S)N2CCN(Cc3ccccc3)CC2)cc1	.	.	-	16µM	-	-
O=C(NCCC(NS(=O)(=O)OCC(Cl)(Cl)Cl)c1ccccc1)C(F)(F)F (stereo unspecified)	?	-	-	.	-	.
C[C@@H]1CCCCO[C@H](CN(C)C(=O)C2CCCCC2)[C@@H](C)CN([C@H](C)CO)C(=O)c2cc(NS(=O)(=O)c3cccs3)ccc2O1	.	.	.	.	-	.
Cc1ccc(S(=O)(=O)CCC(=O)Nc2nc(C(C)(C)C)cs2)cc1	.	.	-	.	-	.
CN(C)c1ccc(/C=C2\c3ccccc3-c3ccc(N(C)C)cc32)cc1	-	-	.	.	.	.
COc1ccc(C(C(=O)NC2CCCC2)N(Cc2ccccc2)C(=O)c2nsc(Cl)c2Cl)cc1 (stereo unspecified)	-	?	.	?	-	?
CCCCCCn1c(-c2cccs2)n[nH]c1=S	-	-	-	-	-80.3	-
O=C(c1cc(-c2ccccc2)on1)N1CCOc2ccc(CN3CCOCC3)cc2C1	-	-	-	.	.	.
CNc1cc(Cl)c2nonc2c1[N+](=O)[O-]	-	?	13µM	?	-99	?
CC(C)N1C(=O)CC[C@@H](S(=O)(=O)c2ccccc2)[C@@H]1c1ccccc1	.	.	.	.	-	.
Cc1nc2c(c(C)c1CCC(=O)Nc1ccc(F)cc1)c(=O)n(C)c(=O)n2C	-	-	-	-	-	-
Cc1cc(C)nc(Sc2ccc3nnnn3n2)n1	0.501µM	3.55µM	-	-	-	-
Cc1ccc(Nc2nc(-c3ccc(S(=O)(=O)N4CCOCC4)cc3)cs2)cc1Cl	?	?	?	-	-73.8	?
Cc1cccnc1Nc1nc(-c2ccccn2)cs1	2.5µM	3.2µM	-	7.1µM	-106	?
CC12CC[C@H]3[C@@H](CCC4(O)C[C@H](O)CCC34/C=N/NC(=O)Cc3ccccc3)C1(O)CCC2C1=CC(=O)OC1 (stereo partly specified)	?	?	-	?	-65.7	?
SMILES	VACV mCherry inh	Vaccinia Venus	FMDV inh	LASV entry inh	HCMV inh	MARV entry inh
COc1ccc(NC(=O)c2ccc(-c3csc(C)n3)cc2)cc1	-	-	-	?	?	?
Cc1ccc(Cl)cc1NC(=O)CCc1c(C)nc2c3cccnc3nn2c1C	-	-	-	-	-	-
CCn1c(/C=C/c2ccccc2Cl)nc2ccccc2c1=O	-	-	-	-	-78.9	-
Cc1cc(O)c(-c2cc(C(=O)Nc3sc4c(c3C(=O)NCc3ccco3)CCC4)[nH]n2)cc1C	?	-	-	.	-	.
CCOC(=O)N1CCN(C(=O)COC(=O)c2cc(Cl)cc(Cl)c2)CC1	-	-	-	-	-	-
C=C(C(=O)c1ccccc1)C(C(=C)C(=O)c1ccccc1)c1ccc(OC)cc1	.	.	28µM	.	-100	.
Cc1ccc(NC(=O)Cn2cc(C(=O)c3ccccc3)c3ccccc32)cc1	-	-	?	?	-91	?
CCn1c(/C=C/c2cccc([N+](=O)[O-])c2)nc2ccccc2c1=O	-	-	-	-	-	-
